In PubChem BioAssay (NCATS) one finds Potency, viability (% of control) and viability, % of control data, which are given here for 27 compounds.

Experiment [1] is described as follows: Viability qHTS for spleen associated tyrosine kinase inhibitor (SYKi) naive MV4-11 cells (AID 1963823). Further: nearly all actives have a fitted effect of over 40% in size. The method, boiled down: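 qHTS, SYK inhibitor-naive MV4-11; 500 cells/well; 72 hr compound exposure, 37 C; CellTiter-Glo added, 10 min RT; luminescence read.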
(Quantitative high-throughput screening tests each substance at several concentrations.)

A short description of experiment [2]: Viability qHTS for spleen associated tyrosine kinase inhibitor (SYKi) drug resistant MV4-11 cells (AID 1963824). Further: nearly all actives have a fitted effect of over 35% in size. The gist of the method: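 SYK inhibitor-resistant MV4-11 AML cells, 500 per well, added to predispensed compounds and incubated 72 hr at 37 C, 5% CO2. Viability measured by CellTiter-Glo luminescence after 10 min at room temperature.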

The structures appear in SMILES notation. Results filed as inconclusive are left out. A number with no mark means an inactive call. Active and inactive are the calls of the source. The call rests on the fitted dose curve; in most records, active means well fitted cell-killing curve with a large enough effect; inconclusive means small, poorly fitted or top-dose-only effect, or effect the other way; inactive means no such curve, though single readings can be large or run the other way.
Potency means the concentration at half of the fitted maximal effect.

Turning to `CC(=O)OCC1=C[C@H](O)[C@@H]2C(C(=O)O)=CO[C@@H](O[C@@H]3O[C@H](CO)[C@@H](O)[C@H](O)[C@H]3O)[C@H]12`, the Potency entry in experiment [1] and in experiment [2] was “inactive” throughout.

As to `CC1(C)CC[C@]2(C(=O)O)CC[C@]3(C)C(=CCC4[C@@]5(C)C[C@H](O)[C@H](O[C@@H]6O[C@H](CO)[C@@H](O)[C@H](O)[C@H]6O)[C@@](C)(CO)C5[C@H](O)C[C@]43C)[C@@H]2C1` (some centres undefined), the Potency entry in experiment [1] and in experiment [2] was “inactive” each time.

As to `O=C(O[C@@H]1O[C@H](CO)[C@@H](O)[C@H](O)[C@H]1O)c1c(O)cc(O)cc1/C=C/c1ccccc1`, the Potency entry in experiment [1] and in experiment [2] was “inactive” each time.

For the compound `CC(C)(O)c1ccc2c(c1)C(O)C[C@H]1[C@](C)(C(=O)O)CCC[C@]21C` (some centres undefined), the Potency result in experiment [1] and in experiment [2] was “inactive” throughout.

`C/C=C/C1OC2=C(C(=O)OC2(C)O)C(O)C1O` (centres undefined): the Potency result in experiment [1] and in experiment [2] was “inactive” in each case.

On to `CC(=O)O[C@H]1C[C@@]2(C)[C@@H](C[C@@H](O)[C@H]3[C@@]4(C)CC[C@@H](O)[C@@H](C)[C@@H]4CC[C@@]32C)/C1=C(\CCC=C(C)C)C(=O)O`, for which the Potency entry in experiment [1] and in experiment [2] was “inactive” each time.

For `O=C(OCC(O)CO[C@@H]1O[C@H](C(=O)O)[C@@H](O)[C@H](O)[C@H]1O)c1ccccc1` (some centres undefined), the Potency entry in experiment [1] and in experiment [2] was “inactive” in each case.

As for `NC(=O)[C@H](Cc1ccccc1)NC(=O)[C@H](CCCN=C(N)N)NC(=O)C12CC3CC(CC(C3)C1)C2`, the viability (% of control) in experiment [1] was 88.8% [at 9.25 µM]. Further, in experiment [2], the viability, % of control was 78% [at 9.25 µM].

As for `O=C1NC(=O)/C(=C/c2cccc(C(F)(F)F)c2)S1`, the Potency result in experiment [1] and in experiment [2] was “inactive” throughout.

With `NC(=O)c1cnc(NCCc2ccc(O)c(Cl)c2)nc1NCc1ccccc1`, the Potency is 0.0231 µM (active) in experiment [1] and 0.0259 µM (active) in experiment [2].

On to `Cn1ncc(Cl)c1-c1cc(C(=O)N[C@H](CN)Cc2ccc(F)c(F)c2)oc1Cl`, for which the Potency in experiment [1] is 2.59 µM (active); in experiment [2], 8.2 µM (active).

As for `C[C@@H]1O[C@@H](O[C@@H]2[C@@H](O)[C@H](O[C@H]3[C@H](O[C@H]4CC[C@@]5(C)C(CC[C@]6(C)C5CC=C5[C@@H]7CC(C)(C)CC[C@]7(C(=O)O[C@@H]7O[C@H](CO)[C@@H](O)[C@H](O)[C@H]7O[C@@H]7O[C@@H](C)[C@H](O[C@@H]8O[C@@H](C)[C@H](O)[C@@H](O)[C@H]8O)[C@@H](O)[C@H]7O)CC[C@]56C)[C@@]4(C)CO)O[C@H](C(=O)O)[C@@H](O)[C@@H]3O)O[C@H](CO)[C@H]2O)[C@H](O)[C@H](O)[C@H]1O` (some centres undefined), the viability (% of control) in experiment [1] was 94% [at 9.25 µM]. For the same compound, in experiment [2], the viability, % of control was 108% [at 9.25 µM].

Regarding `COc1c2cc(c(O[C@@H]3O[C@H](CO)[C@@H](O)[C@H](O)[C@H]3O)c1OC)CCCCC(O)CCc1ccc(O)c-2c1` (some centres undefined), the Potency entry in experiment [1] and in experiment [2] was “inactive” throughout.

In the case of `CCCCc1nc(Cl)c(CO)n1Cc1ccc(-c2ccccc2-c2nnn[nH]2)cc1`, the Potency result in experiment [1] and in experiment [2] was “inactive” throughout.

For the compound `CC[C@H]1OC(=O)[C@H](C)C(=O)[C@H](C)[C@@H](OC2O[C@H](C)C[C@H](N(C)C)[C@H]2O)[C@@H](C)C[C@@H](C)C(=O)/C=C/[C@]1(C)O` (some centres undefined), the Potency result in experiment [1] and in experiment [2] was “inactive” throughout.

`CC(C)C(O)(CO)CCO[C@@H]1O[C@H](CO[C@H]2OC[C@](O)(CO)[C@H]2O)[C@@H](O)[C@H](O)[C@H]1O` (some centres undefined): the Potency result in experiment [1] and in experiment [2] was “inactive” each time.

For the compound `OCC1=C[C@@H](O)[C@@H]2C=CO[C@@H](O[C@@H]3O[C@H](CO)[C@@H](O)[C@H](O)[C@H]3O)[C@H]12`, the Potency entry in experiment [1] and in experiment [2] was “inactive” each time.

Turning to `O=C(Cc1ccccc1)OC[C@H]1O[C@H](O[C@H]2O[C@H](CO)[C@@H](O)[C@H](O)[C@H]2O)[C@H](O)[C@@H](O)[C@@H]1O`, the Potency result in experiment [1] and in experiment [2] was “inactive” throughout.

For `O=C(c1ccc(-c2ccc(Cl)cc2)o1)N(Cc1ccccn1)c1ccc(N2CCNCC2)cc1`, the Potency in experiment [1] was 13 µM (active); in experiment [2], 9.2 µM (active).

Turning to `CC1C(OC(=O)c2ccccc2)C(O)C2C(C(=O)O)=COC(OC3OC(CO)C(O)C(O)C3O)C12` (centres undefined), the Potency entry in experiment [1] and in experiment [2] was “inactive” in each case.

In the case of `CC(C)(C)S(=O)(=O)c1ccc2nccc(Nc3n[nH]c4ccc(F)cc34)c2c1`, the Potency in experiment [1] was 7.42 µM (active); in experiment [2], 9.34 µM (active).

Regarding `CCC[C@@]1(CCc2ccccc2)CC(O)=C([C@H](CC)c2cccc(NS(=O)(=O)c3ccc(C(F)(F)F)cn3)c2)C(=O)O1`, the Potency in experiment [1] is 20.6 µM (active); in experiment [2] it was 23.1 µM (active).

As to `CC(C/C=C/C(C)(C)O)C1CCC(C)(O)C(O)C1` (centres undefined), the Potency result in experiment [1] and in experiment [2] was “inactive” throughout.

As to `O=C(OC[C@H]1O[C@H](O[C@]2(CO)O[C@H](CO)[C@@H](O)[C@@H]2O)[C@H](O)[C@@H](O)[C@@H]1O)c1ccccc1`, the Potency entry in experiment [1] and in experiment [2] was “inactive” in each case.

As to `O=C1NC(=O)/C(=C\c2ccc3nccc(-c4ccncc4)c3c2)S1`, the Potency in experiment [1] is 0.13 µM (active); in experiment [2] it was 0.517 µM (active).

Regarding `Cc1cn(-c2cc(NC(=O)c3ccc(C)c(Nc4nccc(-c5cnccn5)n4)c3)cc(C(F)(F)F)c2)cn1`, the Potency entry in experiment [1] and in experiment [2] was “inactive” in each case.

Regarding `CC(C)=CCC/C(C)=C/CCC1(C)Oc2c(c(O)cc3c2CN(C(CCC(=O)O)C(=O)O)C3=O)CC1O` (centres undefined), the Potency result in experiment [1] and in experiment [2] was “inactive” in each case.
